Laboratory results from the supplement of paper PMC6522484.
± gives the standard deviation of the averaged measurements.

What was measured:
DLD1 [1] = assay: cell viability (CellTiter-Glo) relative to plate median (fraction of plate median); higher = more viable cells; details: 5 µM; treatment time 24 h; reporter: 7TFP
Outline: (§1)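 Luminescence, normalised well by well to the plate median, is tabulated as a mean of independent replicates. There were two replicates, run on colorectal cancer lines stably transduced with lentiviral TCF/Wnt firefly luciferase reporters and dosed with library compounds at a final 5 µM for 24 h. Readouts were firefly luciferase or CellTiterGlo on parallel plates.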

HCT116 = assay: as above; details: 5 µM; treatment time 24 h; reporter: TCF4/Wnt
Outline: as §1

SW480 [2] = assay: as above; details: 5 µM; treatment time 24 h; reporter: 7TFP
Outline: as §1

DLD1 [3] = assay: TCF/Wnt firefly luciferase reporter signal relative to plate median (fraction of plate median); higher = higher Wnt reporter signal; details: 5 µM; treatment time 24 h; reporter: 7TFP
Outline: as §1

SW480 [4] = assay: as above; details: 5 µM; treatment time 24 h; reporter: 7TFP
Outline: as §1

Row | Structure (SMILES) | cell viability (DLD1 [1]) | cell viability (HCT116) | cell viability (SW480 [2]) | TCF/Wnt firefly luciferase reporter signal (DLD1 [3]) | TCF/Wnt firefly luciferase reporter signal (SW480 [4])
1 | CCCOc1ccccc1-c1nc2[nH]nnc2c(=O)[nH]1 | 0.985 ± 0.035 | 0.973 ± 0.14 | 0.909 ± 0.058 | 1.01 ± 0.064 | 0.951 ± 0.084
2 | CC(=O)O[C@H]1CC[C@]2(C)[C@H]3CC=C4[C@@H]5CC(C)(C)CC[C@]5(C)CC[C@@]4(C)[C@]3(C)CC[C@H]2C1(C)C [beta-AMYRIN ACETATE] | 0.982 ± 0.054 | 0.965 ± 0.025 | 1.03 ± 0.021 | 1.145 ± 0.0071 | 1.07 ± 0.014
3 | CC(N/C(=N\C#N)Nc1ccncc1)C(C)(C)C (stereo not given) | 0.99 ± 0.043 | 0.904 ± 0.0014 | 0.989 ± 0.1 | 0.799 ± 0.04 | 0.941 ± 0.073
4 | C=C1[C@@H]([C@@]2(C)C=CC(=O)C(C)(C)[C@@H]2CC(=O)OC)CC[C@@]2(C)[C@H](c3ccoc3)OC(=O)[C@H]3O[C@]132 | 0.94 ± 0.021 | 1.01 ± 0.039 | 1.02 ± 0.021 | 0.978 ± 0.19 | 0.996 ± 0.048
5 | OC[C@H]1O[C@@H](O[C@@H]2[C@@H](CO)OC(O)(CO)[C@H]2O)[C@H](O)[C@@H](O)[C@H]1O (mixture of isomers) | 0.999 ± 0.0014 | 0.99 ± 0.028 | 0.984 ± 0.0028 | 1.07 ± 0.18 | 1.02 ± 0.034
6 | COC1=C[C@@H](C)[C@@H]2C[C@H]3OC(=O)C[C@H]4C(C)=C(OC)C(=O)[C@H]([C@@]2(C)C1=O)[C@@]34C | 0.975 ± 0.064 | 0.972 ± 0.054 | 0.979 ± 0.044 | 1.025 ± 0.0071 | 1
7 | NCCC(=O)c1ccccc1N | 1.03 ± 0.052 | 1.08 ± 0.057 | 0.987 ± 0.0085 | 0.981 ± 0.042 | 0.838 ± 0.016
8 | O=C(O)CCCN1C(=O)c2cccc3cccc(c23)C1=O | 0.994 ± 0.08 | 1.04 ± 0.035 | 0.995 ± 0.05 | 0.96 ± 0.011 | 0.957 ± 0.047
9 | CC(=O)N1CCN(c2ccc(OCC3COC(Cn4ccnc4)(c4ccc(Cl)cc4Cl)O3)cc2)CC1 (stereo not given) | 0.997 ± 0.033 | 0.9685 ± 0.005 | 0.901 ± 0.012 | 1.05 ± 0.05 | 1.01 ± 0.061
10 | COC(=O)[C@]1(C)CCC[C@]2(C)c3ccc(C(C)C)cc3C(=O)CC12 (stereo not given in full) | 1.1 ± 0.13 | 1.03 ± 0.081 | 1.05 ± 0.028 | 1.07 ± 0.25 | 1.07
11 | CC(=O)OCC(=O)[C@@]1(O)CC[C@H]2[C@@H]3CCC4=CC(=O)CC[C@]4(C)[C@H]3C(=O)C[C@@]21C | 1.04 ± 0.021 | 1 ± 0.079 | 1.12 ± 0.12 | 1.05 ± 0.021 | 1.04 ± 0.13
12 | CCc1ccc2c(O)c3c(cc2c1C(=O)OC)C(=O)c1c(O)ccc(O)c1C3=O | 1.04 ± 0.093 | 1.06 ± 0.099 | 1.14 ± 0.13 | 1.04 ± 0.15 | 0.967 ± 0.029
13 | Nc1ccc(C(=O)NCC(=O)O)cc1 | 0.988 ± 0.059 | 0.962 ± 0.069 | 0.98 ± 0.057 | 0.998 ± 0.088 | 0.984 ± 0.12
14 | COc1c2ccoc2cc2oc(C)cc(=O)c12 | 0.967 ± 0.016 | 0.973 ± 0.12 | 0.92 ± 0.0042 | 0.894 ± 0.012 | 0.986 ± 0.034
15 | CC(CN(C)C)CN1c2ccccc2CCc2ccccc21 (stereo not given) | 1 ± 0.021 | 0.929 ± 0.055 | 1.05 ± 0.086 | 0.93 ± 0.097 | 1.13 ± 0.099
16 | C/C(=C\C(=O)OCCCCCCCCC(=O)O)C[C@@H]1OC[C@H](C[C@@H]2O[C@H]2[C@@H](C)[C@H](C)O)[C@@H](O)[C@H]1O | 0.973 ± 0.052 | 1 ± 0.025 | 0.939 ± 0.017 | 0.9545 ± 0.0021 | 1.03 ± 0.028
17 | COc1c2occc2c(OC)c2c(=O)cc(C)oc12 | 0.99 ± 0.057 | 0.969 ± 0.14 | 0.989 ± 0.016 | 1.2 ± 0.099 | 1.12 ± 0.042
18 | COc1ccc([C@@H](C)C(=O)c2ccc(O)cc2O)cc1 | 1.04 ± 0.098 | 1.09 ± 0.071 | 1.025 ± 0.0071 | 1.02 ± 0.071 | 1.07 ± 0.1
19 | CC(=O)Oc1ccc(-c2cc(=O)c3c(OC(C)=O)cc(OC(C)=O)cc3o2)cc1 | 0.993 ± 0.038 | 0.934 ± 0.093 | 0.9365 ± 0.005 | 1.01 ± 0.021 | 0.926 ± 0.011
20 | Nc1ccc(C(=O)O)c(O)c1 | 1.01 ± 0.021 | 1.06 ± 0.11 | 0.989 ± 0.013 | 1.04 ± 0.057 | 1.06 ± 0.1
21 | COC1=CC(=O)c2c(O)c3c(c(O)c2C1=O)OC1(Oc2c(cc4cc(C)oc(=O)c4c2O)C2OC21)C3O (stereo not given) [Griseorhodin A] | 1.09 ± 0.11 | 1.01 ± 0.04 | 1.05 ± 0.021 | 0.925 ± 0.057 | 1.01 ± 0.014
22 | CC(=O)O[C@H]1CC[C@]2(C)C3=C(CC[C@H]2C1(C)C)[C@]1(C)CC[C@H]([C@H](C)CCC=C(C)C)[C@@]1(C)CC3 | 0.966 ± 0.036 | 0.957 ± 0.055 | 0.953 ± 0.034 | 0.9 ± 0.098 | 0.958 ± 0.1
23 | COc1cc(OC)c2c(=O)c(-c3ccc4c(c3)OCO4)coc2c1 | 0.9395 ± 0.00071 | 1 ± 0.16 | 0.9755 ± 0.005 | 1.02 ± 0.066 | 1.02 ± 0.028
24 | Nc1c2ccccc2nc2ccccc12 | 0.942 ± 0.071 | 0.919 ± 0.11 | 1.03 ± 0.021 | 1.52 ± 0.54 | 1.01 ± 0.13
25 | C=CCc1ccccc1OCC(O)CNC(C)C (stereo not given) | 1.03 ± 0.055 | 1.04 ± 0.035 | 0.961 ± 0.035 | 1.1 ± 0.27 | 0.852 ± 0.077
26 | CCC(=O)OCC(=O)[C@@]1(OC(=O)CC)[C@H](C)CC2C3C([C@@H](O)C[C@@]21C)[C@@]1(C)C=CC(=O)C=C1C[C@H]3Cl (stereo not given in full) | 1.01 ± 0.014 | 1.02 ± 0.014 | 0.975 ± 0.0057 | 0.9755 ± 0.0078 | 0.926 ± 0.049
27 | NC12CC3CC(CC(C3)C1)C2 | 0.979 ± 0.028 | 0.944 ± 0.058 | 1.04 ± 0.021 | 0.908 ± 0.34 | 1.025 ± 0.0071
28 | COc1ccc(CN(CCN(C)C)c2ccccn2)cc1 | 1.07 ± 0.057 | 1.01 ± 0.14 | 1.08 ± 0.021 | 0.96 ± 0.071 | 1.13 ± 0.014
29 | CC[C@H](C)C(=O)O[C@H]1C[C@@H](C)C=C2C=C[C@H](C)[C@H](CC[C@@H]3C[C@@H](O)CC(=O)O3)[C@H]21 [Mevinolin, Lovastatin] | 0.966 ± 0.1 | 0.931 ± 0.048 | 0.942 ± 0.017 | 0.836 ± 0.26 | 0.943 ± 0.029
